# The full data set covers some 7,900 targets. This sample favours those with a hit. About 0.6% of all pairs of compound and target were hits. Unmarked numbers belong to inactive results.
# Assays:
# Assay in all cases: log2 fold change, soluble protein after heating vs DMSO (PISA); higher = thermal stabilisation; K562 cells, 10 uM, 30 min; active = over 0.2 and 3.5 SD of the protein, either way, in both replicates (recomputed)
# bafetinib = compound: Cc1ccc(NC(=O)c2ccc(CN3CC[C@H](N(C)C)C3)c(C(F)(F)F)c2)cc1Nc1nccc(-c2cncnc2)n1 [bafetinib]
# Outline: (§1)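 K562 cells at 2×10^6 cells/mL were given 10 μM compound for 30 min. Aliquots then went through 3 min of heating across 48°C-58°C, were pooled, and were extracted in PBS with 0.5% NP-40 at 4°C, and the supernatant after 21,000xg for 90 min was quantified by TMTpro 16plex LC-MS/MS with channel sums equalised. Thermal stability relative to control samples, from duplicates, is given as log2 fold change.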
# [1] = compound: Cc1cccc(CC(=O)N2CCc3c2ccc(-c2cn(C)c4ncnc(N)c24)c3F)n1
# Outline: as §1
# nilotinib = compound: Cc1cn(-c2cc(NC(=O)c3ccc(C)c(Nc4nccc(-c5cccnc5)n4)c3)cc(C(F)(F)F)c2)cn1 [nilotinib]
# Outline: as §1
# [2] = compound: Cc1nc(Nc2n[nH]c3c2CN(C(=O)N[C@H](CN(C)C)c2ccccc2)C3(C)C)c2sccc2n1
# Outline: as §1
# dasatinib = compound: Cc1nc(Nc2ncc(C(=O)Nc3c(C)cccc3Cl)s2)cc(N2CCN(CCO)CC2)n1 [dasatinib]
# Outline: as §1
# [3] = compound: Cc1ncc(-c2ccnc(Nc3ccc(S(C)(=O)=O)cc3)n2)n1C(C)C
# Outline: as §1
# [4] = compound: Cn1cc(-c2ccc3c(c2)CCN3C(=O)Cc2cccc(C(F)(F)F)c2)c2c(N)ncnc21
# Outline: as §1
# [5] = compound: Cn1cc(-c2ccc3nnc(C(F)(F)c4ccc5ncccc5c4)n3n2)cn1
# Outline: as §1
# tipifarnib = compound: Cn1cncc1[C@@](N)(c1ccc(Cl)cc1)c1ccc2c(c1)c(-c1cccc(Cl)c1)cc(=O)n2C [tipifarnib]
# Outline: as §1
# mubritinib = compound: FC(F)(F)c1ccc(/C=C/c2nc(COc3ccc(CCCCn4ccnn4)cc3)co2)cc1 [mubritinib]
# Outline: as §1
# [6] = compound: NC(=O)Nc1cc(-c2cccc(F)c2)sc1C(=O)N[C@H]1CCCNC1
# Outline: as §1
# [7] = compound: NC(=O)c1cnc(N[C@@H]2CCCC[C@@H]2N)nc1Nc1cccc(-n2nccn2)c1
# Outline: as §1
# [8] = compound: NC1(c2ccc(-c3nc4ccn5c(=O)[nH]nc5c4cc3-c3ccccc3)cc2)CCC1
# Outline: as §1
# [9] = compound: NCC(=O)Nc1ccc(-n2nc(C(F)(F)F)cc2-c2ccc3c(ccc4ccccc43)c2)cc1
# Outline: as §1
# entinostat = compound: Nc1ccccc1NC(=O)c1ccc(CNC(=O)OCc2cccnc2)cc1 [entinostat]
# Outline: as §1
# vorinostat = compound: O=C(CCCCCCC(=O)Nc1ccccc1)NO [vorinostat]
# Outline: as §1
# citarinostat = compound: O=C(CCCCCCNC(=O)c1cnc(N(c2ccccc2)c2ccccc2Cl)nc1)NO [citarinostat]
# Outline: as §1
# silmitasertib = compound: O=C(O)c1ccc2c(c1)nc(Nc1cccc(Cl)c1)c1ccncc12 [silmitasertib]
# Outline: as §1
# [10] = compound: O=C1NC(=O)C(c2cnc3ccccn23)=C1c1cn2c3c(cc(F)cc13)CN(C(=O)N1CCCCC1)CC2
# Outline: as §1
# [11] = compound: c1cc(OCCN2CCCCC2)cc(-c2n[nH]c3ccc(-c4nnc[nH]4)cc23)c1
# Outline: as §1
# Chain of UniProt P48556 (P48556 whole entry, looked up): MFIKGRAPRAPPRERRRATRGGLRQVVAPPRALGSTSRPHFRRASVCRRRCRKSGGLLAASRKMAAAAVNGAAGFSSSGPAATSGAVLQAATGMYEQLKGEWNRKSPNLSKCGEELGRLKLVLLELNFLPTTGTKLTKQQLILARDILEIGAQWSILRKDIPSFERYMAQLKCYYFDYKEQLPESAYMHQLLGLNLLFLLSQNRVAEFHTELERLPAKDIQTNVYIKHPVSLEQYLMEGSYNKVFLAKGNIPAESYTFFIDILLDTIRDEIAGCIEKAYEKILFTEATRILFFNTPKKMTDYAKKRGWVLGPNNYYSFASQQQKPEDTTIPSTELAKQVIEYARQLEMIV
# Chain of UniProt Q8TBX8 (Q8TBX8 whole entry, looked up): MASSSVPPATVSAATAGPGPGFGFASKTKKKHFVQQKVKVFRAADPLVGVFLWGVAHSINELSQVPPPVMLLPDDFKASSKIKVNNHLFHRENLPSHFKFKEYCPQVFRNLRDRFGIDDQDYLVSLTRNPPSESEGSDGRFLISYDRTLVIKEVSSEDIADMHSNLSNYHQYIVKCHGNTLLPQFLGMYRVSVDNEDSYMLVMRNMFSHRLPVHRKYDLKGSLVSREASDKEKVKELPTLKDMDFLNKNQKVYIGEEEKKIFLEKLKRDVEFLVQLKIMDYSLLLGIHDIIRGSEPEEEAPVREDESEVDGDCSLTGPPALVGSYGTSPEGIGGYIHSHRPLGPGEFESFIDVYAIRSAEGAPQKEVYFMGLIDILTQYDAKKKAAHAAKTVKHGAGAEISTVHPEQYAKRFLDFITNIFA
# Chain of UniProt Q9H814 (Q9H814 whole entry, looked up): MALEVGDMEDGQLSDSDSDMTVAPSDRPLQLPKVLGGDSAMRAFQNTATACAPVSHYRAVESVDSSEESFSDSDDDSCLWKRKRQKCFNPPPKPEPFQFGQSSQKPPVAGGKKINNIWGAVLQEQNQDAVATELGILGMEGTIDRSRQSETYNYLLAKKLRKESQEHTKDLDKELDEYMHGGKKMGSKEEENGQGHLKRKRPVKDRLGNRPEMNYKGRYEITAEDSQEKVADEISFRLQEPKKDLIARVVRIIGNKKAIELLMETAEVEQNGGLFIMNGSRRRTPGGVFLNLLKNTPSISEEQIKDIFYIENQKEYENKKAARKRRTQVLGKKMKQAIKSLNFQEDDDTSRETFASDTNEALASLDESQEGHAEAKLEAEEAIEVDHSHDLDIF
# Chain of UniProt Q16822 (Q16822 whole entry, looked up): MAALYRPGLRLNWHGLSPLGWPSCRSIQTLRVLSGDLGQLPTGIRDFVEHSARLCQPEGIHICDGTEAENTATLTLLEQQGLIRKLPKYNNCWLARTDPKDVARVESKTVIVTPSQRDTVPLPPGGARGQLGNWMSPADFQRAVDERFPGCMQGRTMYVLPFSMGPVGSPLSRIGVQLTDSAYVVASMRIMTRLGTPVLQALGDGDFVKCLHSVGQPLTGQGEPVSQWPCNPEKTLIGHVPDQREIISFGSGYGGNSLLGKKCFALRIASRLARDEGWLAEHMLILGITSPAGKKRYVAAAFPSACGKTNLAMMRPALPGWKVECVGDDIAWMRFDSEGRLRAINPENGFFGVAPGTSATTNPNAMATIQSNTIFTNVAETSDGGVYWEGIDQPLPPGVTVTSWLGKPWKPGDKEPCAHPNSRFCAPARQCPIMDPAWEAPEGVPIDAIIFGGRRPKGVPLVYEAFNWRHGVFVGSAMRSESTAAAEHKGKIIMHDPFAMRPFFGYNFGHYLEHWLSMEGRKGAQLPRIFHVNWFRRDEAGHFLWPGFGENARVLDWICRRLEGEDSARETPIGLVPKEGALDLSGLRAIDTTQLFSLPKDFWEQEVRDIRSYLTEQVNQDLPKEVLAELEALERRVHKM
# Chain of UniProt Q9Y478 (Q9Y478 whole entry, looked up): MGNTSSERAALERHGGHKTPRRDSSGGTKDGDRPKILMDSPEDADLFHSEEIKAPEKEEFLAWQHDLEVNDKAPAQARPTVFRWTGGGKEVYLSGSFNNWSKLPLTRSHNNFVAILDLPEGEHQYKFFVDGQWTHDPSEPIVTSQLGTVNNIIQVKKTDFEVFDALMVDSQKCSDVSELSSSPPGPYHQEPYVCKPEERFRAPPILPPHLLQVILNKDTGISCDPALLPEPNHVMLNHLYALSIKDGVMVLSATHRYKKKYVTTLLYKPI
# Chain of UniProt Q9UKL6 (Q9UKL6 whole entry, looked up): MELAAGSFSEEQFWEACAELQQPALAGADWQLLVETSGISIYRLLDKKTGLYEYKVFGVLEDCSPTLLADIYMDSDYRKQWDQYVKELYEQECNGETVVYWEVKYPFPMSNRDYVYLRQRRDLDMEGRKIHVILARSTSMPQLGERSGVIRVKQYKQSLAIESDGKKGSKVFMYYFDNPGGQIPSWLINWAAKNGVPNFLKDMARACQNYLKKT
# Chain of UniProt Q9NTI5 (Q9NTI5 whole entry, looked up): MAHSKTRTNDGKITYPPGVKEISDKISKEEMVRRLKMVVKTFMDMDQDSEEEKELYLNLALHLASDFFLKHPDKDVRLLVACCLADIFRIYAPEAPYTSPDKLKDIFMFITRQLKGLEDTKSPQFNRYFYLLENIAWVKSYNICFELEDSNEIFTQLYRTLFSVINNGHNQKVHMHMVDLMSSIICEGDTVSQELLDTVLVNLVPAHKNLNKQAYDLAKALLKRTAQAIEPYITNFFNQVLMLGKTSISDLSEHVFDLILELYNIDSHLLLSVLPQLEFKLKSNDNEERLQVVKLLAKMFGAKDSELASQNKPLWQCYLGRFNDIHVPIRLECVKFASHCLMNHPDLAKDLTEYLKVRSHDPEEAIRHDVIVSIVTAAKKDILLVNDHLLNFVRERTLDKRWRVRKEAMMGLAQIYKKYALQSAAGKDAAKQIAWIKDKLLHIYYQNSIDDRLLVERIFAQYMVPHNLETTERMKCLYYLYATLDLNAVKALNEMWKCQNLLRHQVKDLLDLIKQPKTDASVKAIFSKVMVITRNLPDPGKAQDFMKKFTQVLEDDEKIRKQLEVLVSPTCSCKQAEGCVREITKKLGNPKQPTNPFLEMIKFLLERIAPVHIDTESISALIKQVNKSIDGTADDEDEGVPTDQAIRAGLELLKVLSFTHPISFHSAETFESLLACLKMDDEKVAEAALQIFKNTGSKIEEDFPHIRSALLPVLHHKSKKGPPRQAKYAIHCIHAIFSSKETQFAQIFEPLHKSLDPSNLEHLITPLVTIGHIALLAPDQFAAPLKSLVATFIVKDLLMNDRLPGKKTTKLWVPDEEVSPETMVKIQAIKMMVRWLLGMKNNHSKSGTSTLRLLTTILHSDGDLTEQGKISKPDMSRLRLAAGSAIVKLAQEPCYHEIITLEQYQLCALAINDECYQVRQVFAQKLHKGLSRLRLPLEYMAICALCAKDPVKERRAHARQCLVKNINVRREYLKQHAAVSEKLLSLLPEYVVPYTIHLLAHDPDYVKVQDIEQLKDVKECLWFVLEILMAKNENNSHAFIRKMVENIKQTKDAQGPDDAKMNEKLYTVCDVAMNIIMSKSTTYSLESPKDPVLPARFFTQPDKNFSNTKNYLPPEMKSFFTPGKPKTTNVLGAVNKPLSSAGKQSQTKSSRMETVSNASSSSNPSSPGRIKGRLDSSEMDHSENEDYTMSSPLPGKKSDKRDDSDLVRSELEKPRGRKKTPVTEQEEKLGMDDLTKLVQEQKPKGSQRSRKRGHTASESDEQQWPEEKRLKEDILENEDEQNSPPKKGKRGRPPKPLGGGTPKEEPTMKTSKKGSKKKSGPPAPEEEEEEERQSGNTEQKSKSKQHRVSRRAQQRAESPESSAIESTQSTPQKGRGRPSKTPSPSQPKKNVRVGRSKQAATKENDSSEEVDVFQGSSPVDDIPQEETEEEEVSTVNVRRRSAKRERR
# Chain of UniProt P50897 (P50897 whole entry, looked up): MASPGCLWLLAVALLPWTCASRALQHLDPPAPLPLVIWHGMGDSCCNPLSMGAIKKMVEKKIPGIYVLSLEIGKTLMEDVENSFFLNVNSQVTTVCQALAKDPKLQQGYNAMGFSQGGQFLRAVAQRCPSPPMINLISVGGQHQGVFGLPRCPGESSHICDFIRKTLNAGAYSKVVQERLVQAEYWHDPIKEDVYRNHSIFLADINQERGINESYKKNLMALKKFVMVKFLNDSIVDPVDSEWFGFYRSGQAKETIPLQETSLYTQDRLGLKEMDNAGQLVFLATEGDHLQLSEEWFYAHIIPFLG
# Chain of UniProt Q16512 (Q16512 whole entry, looked up): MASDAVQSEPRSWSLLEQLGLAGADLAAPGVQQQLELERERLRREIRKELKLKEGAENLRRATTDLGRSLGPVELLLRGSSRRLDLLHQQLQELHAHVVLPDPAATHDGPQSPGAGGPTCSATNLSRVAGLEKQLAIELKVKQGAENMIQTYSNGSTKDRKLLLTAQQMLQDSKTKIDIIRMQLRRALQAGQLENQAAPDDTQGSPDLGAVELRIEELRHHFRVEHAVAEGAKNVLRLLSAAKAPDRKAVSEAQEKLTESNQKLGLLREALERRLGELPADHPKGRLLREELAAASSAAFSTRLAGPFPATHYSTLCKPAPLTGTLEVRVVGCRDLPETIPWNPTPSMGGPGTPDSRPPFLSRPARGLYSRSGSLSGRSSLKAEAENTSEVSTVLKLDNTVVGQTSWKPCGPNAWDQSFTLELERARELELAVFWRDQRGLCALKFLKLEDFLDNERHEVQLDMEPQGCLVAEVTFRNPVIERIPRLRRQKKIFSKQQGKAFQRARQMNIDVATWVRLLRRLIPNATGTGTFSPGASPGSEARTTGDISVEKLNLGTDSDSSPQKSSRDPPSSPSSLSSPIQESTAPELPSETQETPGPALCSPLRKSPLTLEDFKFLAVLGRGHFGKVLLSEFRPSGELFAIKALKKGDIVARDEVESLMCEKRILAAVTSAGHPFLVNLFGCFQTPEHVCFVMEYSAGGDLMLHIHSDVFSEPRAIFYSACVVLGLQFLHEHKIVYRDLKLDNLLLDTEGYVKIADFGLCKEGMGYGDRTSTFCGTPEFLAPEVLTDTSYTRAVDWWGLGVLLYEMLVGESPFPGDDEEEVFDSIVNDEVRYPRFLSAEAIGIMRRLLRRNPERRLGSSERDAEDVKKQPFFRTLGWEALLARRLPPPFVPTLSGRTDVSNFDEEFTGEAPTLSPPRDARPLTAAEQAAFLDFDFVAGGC
Target,log2 fold change (bafetinib),log2 fold change [1],log2 fold change (nilotinib),log2 fold change [2],log2 fold change (dasatinib),log2 fold change [3],log2 fold change [4],log2 fold change [5],log2 fold change (tipifarnib),log2 fold change (mubritinib),log2 fold change [6],log2 fold change [7],log2 fold change [8],log2 fold change [9],log2 fold change (entinostat),log2 fold change (vorinostat),log2 fold change (citarinostat),log2 fold change (silmitasertib),log2 fold change [10],log2 fold change [11]
PRKAB1 (UniProt Q9Y478),-0.154,0.006,-0.119,-0.162,-0.037,-0.007,0.04,-0.026,0.008,-0.104,-0.015,0.186,-0.015,0.035,0.056,0.063,0.089,0,-0.036,-0.067
PSMD8 (UniProt P48556),0.089,-0.013,0.039,0.054,0.029,-0.031,-0.07,0.009,0.117,-0.032,-0.035,0.042,-0.07,0.009,-0.009,0.016,-0.015,0.007,0.019,-0.101
PPP2R5A (UniProt Q15172),-0.008,0.027,-0.075,-0.039,-0.205,0.006,0.032,0.006,-0.179,0.012,0.098,0.009,-0.254 (active),-0.013,0.094,0.106,0.114,-0.059,-0.044,-0.021
PTTG1 (UniProt O95997),0.062,0.021,-0.025,-0.011,0.031,-0.116,0.024,-0.066,-0.013,0.033,-0.006,-0.098,-0.015,-0.071,0.035,-0.043,0.027,-0.002,-0.023,-0.128
PTPA (UniProt A6PVN8),-0.122,-0.084,-0.134,0.008,0.075,0.013,-0.075,0.05,0.232,0.114,-0.015,-0.057,-0.062,-0.003,-0.04,0.099,-0.098,0.266,0.05,-0.05
PHAX (UniProt Q9H814),-0.056,-0.117,0.028,-0.176,0.03,-0.096,-0.033,0.006,0.011,0.013,0.008,-0.084,-0.003,0.013,-0.022,-0.006,0.041,0.092,0.046,-0.029
PCTP (UniProt Q9UKL6),-0.067,-0.004,-0.04,0.114,-0.024,-0.017,0.065,0.036,-0.104,0.063,-0.078,-0.07,-0.023,-0.092,0.065,-0.051,0.003,0.043,-0.061,0.363
PCLAF (UniProt Q15004),-0.015,-0.1,-0.027,0.105,0.065,-0.081,-0.112,-0.069,-0.019,-0.095,-0.007,0.035,0.109,0.012,-0.04,-0.045,0.035,-0.009,0.008,-0.066
PI4K2A (UniProt Q9BTU6),-0.127,-0.042,0.004,0.037,-0.011,0.076,0.002,0.056,0.031,-0.006,0.033,0.204,-0.152,-0.05,-0.013,0.039,0.072,-0.012,-0.05,0.003
PDS5B (UniProt Q9NTI5),0.041,-0.139,-0.314,0.04,-0.244,-0.031,0.038,0.147,0.054,0.127,-0.07,-0.12,-0.043,-0.167,-0.036,-0.043,0.046,0.027,-0.08,0.03
PIP4K2C (UniProt Q8TBX8),0.663,-0.112,0.354,0.053,-0.042,1.25 (active),0.144,0.568,-0.07,-0.084,0.016,0.192,-0.125,0.293,-0.027,-0.071,-0.036,0.497,0.12,0.036
PCK2 (UniProt Q16822),-0.052,0.027,-0.05,0.027,-0.035,-0.006,0.041,0.003,0,-0.022,0,0,-0.029,-0.013,0.005,0.004,0.013,-0.025,-0.148,-0.032
PSMB4 (UniProt P28070),0.051,-0.052,0,0.063,0.076,-0.015,-0.03,0.014,0.047,0.009,0.029,-0.01,0.068,0.01,-0.036,-0.019,0.008,0.002,0.022,-0.014
PPT1 (UniProt P50897),-0.742 (active),0.011,0.021,0.02,0,-0.001,0.006,0.019,0.025,0.027,-0.049,-0.095,-0.338 (active),-0.096,-0.03,-0.036,0.053,0.019,-0.041,-0.041
PKN1 isoform 2 (UniProt Q16512),-0.006,0.038,-0.044,-0.705 (active),-0.154,-0.019,-0.02,-0.008,-0.046,0.098,-0.508 (active),-0.141,-0.118,-0.128,0.039,0.042,0.024,0.024,-0.131,-0.157
PRPF38A (UniProt Q8NAV1),0.048,0.025,-0.006,-0.871 (active),-0.033,-0.073,-0.011,-0.08,0.036,0.201,-0.039,-0.015,-0.105,-0.006,0.004,0.002,0.152,-0.212,0.095,-0.122
